# Screening data: PubChem BioAssay, several laboratories
# MPTP inh: mitochondrial permeability transition pore inhibitors, primary screen, biochemical, isolated mouse mitochondria, absorbance. Ca2+ swelling absorbance, 30 min. inhibition, % at 10 µM. 1.4% of 360,000 active. AID 602449, 2012;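 active = inhibition of 50% or more, scaled per plate between neutral and stimulator controls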;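 also: 0% = DMSO wells given calcium and 100% = 1 mM EGTA wells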
# Cardio protect: cardioprotection against H2O2-induced cell death, primary screen, uHTS, H9c2 cells, ATPLite luminescence; H9c2 cardiomyocytes, H2O2 injury protection, 2 h; protection from H2O2 cell death, % at 20 µM; 0.63% of 360,000 active;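 active = compounds giving at least 50% protection of heart cells from peroxide-induced death in the single-dose screen, raw or plate-pattern-corrected value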;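 also: 0% = DMSO wells with peroxide and 100% = DMSO wells without peroxide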
# FAS-TE inh: FAS thioesterase domain inhibitors, primary screen, biochemical, fluorescence intensity, uHTS; Fatty acid synthase (Homo sapiens), P49327; 0.67% of 360,000 active; recombinant FAS-TE, OMFH fluorogenic substrate, fluorescence endpoint; inhibition, % at 15 µM;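 active = compounds whose normalised, plate-corrected inhibition of enzyme fluorescence in the single-dose primary screen is 50% or more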;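 also: 0% = DMSO with enzyme and 100% = substrate without enzyme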
# Target sequence (P49327 whole entry, looked up, the tested form may be a part): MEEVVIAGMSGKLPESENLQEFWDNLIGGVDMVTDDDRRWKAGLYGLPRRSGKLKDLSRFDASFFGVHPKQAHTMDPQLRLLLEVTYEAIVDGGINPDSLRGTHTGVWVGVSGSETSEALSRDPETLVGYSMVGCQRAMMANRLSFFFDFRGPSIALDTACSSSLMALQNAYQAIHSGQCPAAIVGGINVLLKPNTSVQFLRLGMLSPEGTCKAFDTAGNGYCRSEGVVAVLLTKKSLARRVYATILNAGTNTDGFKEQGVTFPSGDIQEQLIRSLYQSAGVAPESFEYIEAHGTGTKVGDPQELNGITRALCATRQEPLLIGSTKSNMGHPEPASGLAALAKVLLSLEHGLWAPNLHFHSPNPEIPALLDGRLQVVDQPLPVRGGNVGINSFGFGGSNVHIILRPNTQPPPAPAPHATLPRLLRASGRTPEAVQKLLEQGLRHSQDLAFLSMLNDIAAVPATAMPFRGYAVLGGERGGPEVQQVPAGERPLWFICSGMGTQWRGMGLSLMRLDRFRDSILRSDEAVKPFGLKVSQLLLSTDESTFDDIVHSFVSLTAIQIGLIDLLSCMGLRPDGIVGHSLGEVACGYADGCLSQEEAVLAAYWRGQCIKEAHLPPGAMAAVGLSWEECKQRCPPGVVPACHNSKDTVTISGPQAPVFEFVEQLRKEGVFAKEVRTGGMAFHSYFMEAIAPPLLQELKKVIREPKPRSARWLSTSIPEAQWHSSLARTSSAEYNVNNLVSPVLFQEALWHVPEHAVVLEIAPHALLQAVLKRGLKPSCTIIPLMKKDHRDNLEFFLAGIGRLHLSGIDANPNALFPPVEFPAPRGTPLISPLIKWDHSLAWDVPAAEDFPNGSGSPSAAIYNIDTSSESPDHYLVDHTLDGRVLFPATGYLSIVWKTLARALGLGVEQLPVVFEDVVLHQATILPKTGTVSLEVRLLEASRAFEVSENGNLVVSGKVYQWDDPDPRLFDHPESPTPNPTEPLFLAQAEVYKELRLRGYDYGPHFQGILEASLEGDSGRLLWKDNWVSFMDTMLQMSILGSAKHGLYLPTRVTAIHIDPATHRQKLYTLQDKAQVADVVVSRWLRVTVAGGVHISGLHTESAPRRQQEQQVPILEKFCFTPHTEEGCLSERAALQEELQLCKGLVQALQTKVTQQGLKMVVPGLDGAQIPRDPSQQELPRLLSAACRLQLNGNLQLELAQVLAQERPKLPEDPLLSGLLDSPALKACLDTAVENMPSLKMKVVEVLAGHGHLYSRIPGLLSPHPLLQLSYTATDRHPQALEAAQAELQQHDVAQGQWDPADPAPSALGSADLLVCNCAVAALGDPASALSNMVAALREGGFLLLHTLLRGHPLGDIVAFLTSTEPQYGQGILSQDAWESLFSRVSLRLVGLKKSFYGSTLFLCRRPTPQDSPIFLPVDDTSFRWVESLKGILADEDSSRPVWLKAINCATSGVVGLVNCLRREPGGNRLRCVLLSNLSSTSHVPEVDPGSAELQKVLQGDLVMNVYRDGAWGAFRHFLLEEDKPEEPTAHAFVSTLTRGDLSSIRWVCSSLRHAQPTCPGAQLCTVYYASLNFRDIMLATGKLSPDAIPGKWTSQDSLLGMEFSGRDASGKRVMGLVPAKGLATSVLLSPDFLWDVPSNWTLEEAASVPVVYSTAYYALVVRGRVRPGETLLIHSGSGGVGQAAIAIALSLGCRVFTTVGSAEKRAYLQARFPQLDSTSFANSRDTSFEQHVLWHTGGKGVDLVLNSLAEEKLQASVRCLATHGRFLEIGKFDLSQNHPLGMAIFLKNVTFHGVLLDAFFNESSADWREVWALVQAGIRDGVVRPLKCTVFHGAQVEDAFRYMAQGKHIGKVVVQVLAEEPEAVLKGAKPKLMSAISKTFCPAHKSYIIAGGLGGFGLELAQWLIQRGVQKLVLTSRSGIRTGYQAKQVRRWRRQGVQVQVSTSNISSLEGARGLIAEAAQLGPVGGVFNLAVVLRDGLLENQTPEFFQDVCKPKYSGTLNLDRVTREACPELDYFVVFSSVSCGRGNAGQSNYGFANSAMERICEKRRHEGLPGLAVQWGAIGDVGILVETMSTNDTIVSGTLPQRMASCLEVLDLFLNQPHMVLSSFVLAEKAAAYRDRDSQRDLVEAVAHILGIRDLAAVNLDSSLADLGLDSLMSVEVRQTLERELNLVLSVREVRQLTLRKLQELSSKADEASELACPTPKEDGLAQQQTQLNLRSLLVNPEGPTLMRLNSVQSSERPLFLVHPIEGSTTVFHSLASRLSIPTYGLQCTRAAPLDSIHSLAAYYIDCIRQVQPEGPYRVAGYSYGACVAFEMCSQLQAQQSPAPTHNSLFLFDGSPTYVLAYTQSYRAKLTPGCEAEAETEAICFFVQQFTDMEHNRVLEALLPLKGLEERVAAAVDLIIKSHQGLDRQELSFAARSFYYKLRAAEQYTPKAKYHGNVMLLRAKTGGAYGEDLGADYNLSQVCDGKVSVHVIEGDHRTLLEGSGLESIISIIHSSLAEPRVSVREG
# Mot1-301 SUMO: yeast Mot1-301 growth rescue at high temperature, primary screen, SUMOylation pathway inhibitor project, S. cerevisiae, ATP luminescence, 38.5C; S. cerevisiae Mot1-301 growth rescue; percent above DMSO median, 100 means doubled; growth rescue, % at 18.8 µM; 1% of 320,000 active;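 active = every valid replicate shows activation above 250% relative to neutral control wells; inactive = the rest, any valid replicate at or below 250%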;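 also: OY570 slx delta 5 strain wells were the positive control but not used for scaling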
# aDG glyco act: activators of alpha-DG glycosylation, primary screen, uHTS, Pro5-aDG cells, AlphaScreen; alpha-DG glycosylation AlphaScreen (IIH6); 0% Pro5, 100% B10-LARGE cell signal; activation, % at 10 µM; 0.22% of 360,000 active;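 active = activation of at least 8% versus controls, or a plate z-score of at least 8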;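 also: Pro5 are CHO cells carrying HIG-tagged alpha-DG that lacks glycosylation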
# CR mimetic SO: reduction of superoxide in aged yeast, primary screen, HTS; S. cerevisiae aged cells, superoxide DHE fluorescence; hits give low values; superoxide response (% of plate mean), % at 10 µM; 0.18% of 330,000 active;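 active = superoxide response under a set limit, about three screen SD below normal, cut at about 65% in these data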;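 also: yeast aged for seven days with compound at 30 °C before DHE staining; 100% = average MFI of all compound-treated wells on the plate with controls excluded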
# Rh123 counter: fluorescence retest of MPTP screen hits in isolated mitochondria, single concentration; shares compounds with MPTP inh; membrane potential, Rhodamine 123 fluorescence; inhibition, % at 10 µM; 78% of 5,000 active; AID 624504, 2012; in the data active = inhibition above about 22%;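 also: 0% = DMSO vehicle and 100% = positive control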
# MPTP swell DR: mitochondrial permeability transition pore inhibitors, dose response, biochemical, absorbance, uHTS hits. 58% of 780 active. shares compounds with MPTP inh. IC50, µM. isolated mitochondria swelling. AID 651561, 2012; in the data active = IC50 below about 20 µM
# MPTP cs DR: fluorescent counter-screen in isolated mitochondria, dose response, counter-screen for MPTP inhibitor project, biochemical, fluorescence, uHTS hits. IC50, µM. isolated mitochondria counterscreen, fluorescence read-out. 49% of 780 active. shares compounds with MPTP inh; in the data active = IC50 below about 80 µM
# An asterisk follows results filed as active; i = inactive; · = no result shown. Most compounds without a hit are left out; they make up all but 3.8% or so of the library.
SMILES,MPTP inh,Cardio protect,FAS-TE inh,Mot1-301 SUMO,aDG glyco act,CR mimetic SO,Rh123 counter,others
Cc1ccc(NC(=O)c2cc([N+](=O)[O-])ccc2N2CCOCC2)cc1S(=O)(=O)N(C)C,3,16,38,0,0,102,·,
CCN(CC)c1ccc2c(C)c(CO)c(=O)oc2c1,-1,-8,-3,5,0,100,·,
Cn1ccc2c(-c3ccc4[nH]ccc4c3)cc3c(c21)C1CCC3O1 (stereo not given),1,3,9,·,1,·,·,
COc1ccc(/C=C/C(=O)c2ccc3ccccc3c2O)cc1CN1CCOCC1,0,8,-5,7,0,114,·,
CC1C(c2ccccc2)OCCN1C=NC#N (stereo not given),-1,3,-8,·,0,·,·,
Cc1cccc2sc(NNC(=O)c3cc(-c4cccs4)nc4ccccc34)nc12,68*,4,11,-15,0,113,87*,
O=C(Nc1ccc(Oc2ncnc3cc(Cl)ccc23)nc1)Nc1cccc(C(F)(F)F)c1,90*,-6,3,6,0,91,25*,
CCOC(=O)c1ccc(NC(=S)NCCc2ccc(F)cc2)cc1,85*,-17,23,21,1,121,79*,
COC(=O)c1c(NC(=S)Nc2ccccc2Cl)sc(C)c1C,56*,-8,4,-15,0,89,70*,
FC(F)Oc1ccc(NC(=S)NCc2ccccc2)cc1Cl,100*,-15,35,9,0,143,82*,
CCOC(=O)c1sc(NC(=O)c2cccnc2)c(C#N)c1C,1,8,0,21,0,94,·,
CC1CCc2c(C(=O)OCC(=O)Nc3cccc(S(=O)(=O)N4CCCCCC4)c3)csc2C1 (stereo not given),44,-13,47,-2,0,100,·,
COc1cc([N+](=O)[O-])cc(/C=N/NC(=O)c2ccc(NC(=O)c3ccc(C)cc3)cc2)c1O,112*,17,11,·,0,·,1,
COCC1CCN(C(=O)CC2C(=O)NCCN2Cc2cccc(Oc3ccccc3)c2)CC1 (stereo not given),-2,4,-2,-11,0,95,·,
CCOc1ccc(NC(=O)N2CCC(NC(=O)C(Cc3ccccc3OC)NC(C)=O)CC2)cc1 (stereo not given),0,-1,-3,-8,0,93,·,
Cn1cc(CNCc2ccc(OC(F)(F)F)cc2)c(-c2ccc3c(c2)OCCO3)n1,102*,-16,5,-12,1,106,96*,
CC1CCCCN1S(=O)(=O)c1ccc(C(=O)Nc2ccccc2-c2nc3ccccc3[nH]2)cc1 (stereo not given),74*,-8,31,4,1,96,75*,
Cc1nc2c(C(=O)NCCC(C)C)c[nH]n2c(=O)c1Cc1ccccc1F,78*,-12,10,-6,0,98,59*,
c1ccc([C@H]2CN3C(=N2)Sc2ccccc23)cc1,1,-7,-80,-5,1,110,·,
CN(C)CCNC(=O)COc1ccc(C23CC4CC(CC(C4)C2)C3)cc1,0,-11,11,-4,3,99,·,
COc1cccc(NC(=O)CN(C)S(=O)(=O)c2ccc3[nH]c(=O)oc3c2)c1,0,0,-7,25,0,95,·,
CCOCCCNC(=O)c1c[nH]c2ccc(OCC)cc2c1=O,1,-4,-2,-6,0,91,·,
Cc1onc(-c2ccccc2)c1CNC(=O)Nc1cccc(Cl)c1,78*,-15,21,97,1,107,85*,
COc1ccc(Oc2ccc(C(F)(F)F)cc2NC(=O)CC(CC(=O)O)c2ccccc2)cc1 (stereo not given),4,-2,1,-11,0,102,·,
Cc1cc(Nc2ccc([N+](=O)[O-])cc2)nc2ccccc12,76*,-7,-5,7,0,96,58*,
SMILES,MPTP inh,Cardio protect,FAS-TE inh,Mot1-301 SUMO,aDG glyco act,CR mimetic SO,Rh123 counter,others
FC(F)(F)c1cccc(NC(=S)NCc2ccc(Cl)cc2)c1,78*,-30,34,7,5,94,88*,
COc1ccc(/C(N)=N/OC(=O)CCC2CCCC2)cc1OC,-1,-6,6,16,0,93,·,
CSc1ccccc1NC(=S)Nc1cccc(C(F)(F)F)c1,94*,-11,5,-3,0,104,92*,
CN1\C(=C/C=C/C=C/C=[N+](C)C)C(C)(C)c2ccccc21,112*,-26,-13,·,1,·,59*,
C=CCN1c2ccccc2[C@]23C[C@@H](C(=O)OC)N(C(=O)c4ccc(Br)cc4)C2=NC(C(=O)OC)=C(C(=O)OC)[C@H]13,0,-4,45,47,0,88,·,
O=C(Nc1cnn(Cc2ccc(Cl)cc2Cl)c1)c1cc(-c2cccs2)on1,1,-7,10,9,0,89,·,
COc1ccc(CN=Cc2[nH]c3ccc(Br)c(Cl)c3c2O)cc1,6,-6,12,36,3,95,·,
CCOC(=O)CNc1nnc(SCC(=O)OCC)[nH]c1=O,58*,38,36,82,0,101,-4,MPTP swell DR=>100;MPTP cs DR=>80
O=S(=O)(NC1c2cccc3cccc(c23)C1N1CCNCC1)c1ccc(Cl)cc1 (stereo not given),81*,-8,-12,-7,6,109,-8,MPTP swell DR=3.2*;MPTP cs DR=>80
COc1ccc(C(CNC(=O)CCNS(=O)(=O)c2ccc(Br)cc2)N2CCOCC2)cc1 (stereo not given),-2,-5,0,·,0,·,·,
CCn1c(SCC(=O)Nc2cc(C(C)(C)C)nn2-c2ccccc2)nnc1-c1cccs1,0,2,4,-1,1,118,·,
Cc1ccc(-c2nn(-c3ccccc3)cc2/C=N/NC(=O)c2ccc(Br)o2)cc1,49,-33,1,24,1,109,·,
C=CCn1cccc(/C=C/C(=O)c2ccc(C(C)(C)C)cc2)c1=S,77*,-24,-4,1,-1,82,4,
